In the supplement of paper PMC10849652:
Of roughly 7,900 targets only a part is listed; those with a hit were picked by preference. About 0.6% of all pairs of compound and target were hits. A number with no mark means an inactive call.

These targets were tested with CS(=O)(=O)c1ccc(-c2cnc(N)c(C(=O)Nc3ccccc3)n2)cc1 (assay: log2 fold change, soluble protein after heating vs DMSO (PISA); higher = thermal stabilisation; K562 cells, 10 uM, 30 min; active = over 0.2 and 3.5 SD of the protein, either way, in both replicates (recomputed)).
Outline: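 K562 cells (2×10^6 cells/mL) were treated with 10 μM compound for 30 min, and aliquots were heated for 3 min over 48°C-58°C. Pooled aliquots were extracted in PBS with 0.5% NP-40 at 4°C, and the supernatant after 21,000xg for 90 min was measured by TMTpro 16plex LC-MS/MS with channel sums equalised. Reported thermal stability, relative to control samples and from duplicates, is a log2 fold change.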

Sequence of UniProt Q99541 (Q99541 whole entry, looked up): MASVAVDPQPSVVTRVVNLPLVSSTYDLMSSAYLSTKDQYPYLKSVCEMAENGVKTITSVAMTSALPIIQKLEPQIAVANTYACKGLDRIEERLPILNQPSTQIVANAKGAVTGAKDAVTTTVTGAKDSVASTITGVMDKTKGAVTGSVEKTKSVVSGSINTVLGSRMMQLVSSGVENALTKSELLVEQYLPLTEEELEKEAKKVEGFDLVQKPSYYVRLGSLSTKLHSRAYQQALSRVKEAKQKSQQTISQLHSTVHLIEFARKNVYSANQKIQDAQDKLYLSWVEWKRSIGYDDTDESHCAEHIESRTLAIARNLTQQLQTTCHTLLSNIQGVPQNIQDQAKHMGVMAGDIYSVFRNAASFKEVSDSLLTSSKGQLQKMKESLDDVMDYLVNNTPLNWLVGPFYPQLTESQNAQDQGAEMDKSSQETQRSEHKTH
Sequence of UniProt Q5VU43 (Q5VU43 whole entry, looked up): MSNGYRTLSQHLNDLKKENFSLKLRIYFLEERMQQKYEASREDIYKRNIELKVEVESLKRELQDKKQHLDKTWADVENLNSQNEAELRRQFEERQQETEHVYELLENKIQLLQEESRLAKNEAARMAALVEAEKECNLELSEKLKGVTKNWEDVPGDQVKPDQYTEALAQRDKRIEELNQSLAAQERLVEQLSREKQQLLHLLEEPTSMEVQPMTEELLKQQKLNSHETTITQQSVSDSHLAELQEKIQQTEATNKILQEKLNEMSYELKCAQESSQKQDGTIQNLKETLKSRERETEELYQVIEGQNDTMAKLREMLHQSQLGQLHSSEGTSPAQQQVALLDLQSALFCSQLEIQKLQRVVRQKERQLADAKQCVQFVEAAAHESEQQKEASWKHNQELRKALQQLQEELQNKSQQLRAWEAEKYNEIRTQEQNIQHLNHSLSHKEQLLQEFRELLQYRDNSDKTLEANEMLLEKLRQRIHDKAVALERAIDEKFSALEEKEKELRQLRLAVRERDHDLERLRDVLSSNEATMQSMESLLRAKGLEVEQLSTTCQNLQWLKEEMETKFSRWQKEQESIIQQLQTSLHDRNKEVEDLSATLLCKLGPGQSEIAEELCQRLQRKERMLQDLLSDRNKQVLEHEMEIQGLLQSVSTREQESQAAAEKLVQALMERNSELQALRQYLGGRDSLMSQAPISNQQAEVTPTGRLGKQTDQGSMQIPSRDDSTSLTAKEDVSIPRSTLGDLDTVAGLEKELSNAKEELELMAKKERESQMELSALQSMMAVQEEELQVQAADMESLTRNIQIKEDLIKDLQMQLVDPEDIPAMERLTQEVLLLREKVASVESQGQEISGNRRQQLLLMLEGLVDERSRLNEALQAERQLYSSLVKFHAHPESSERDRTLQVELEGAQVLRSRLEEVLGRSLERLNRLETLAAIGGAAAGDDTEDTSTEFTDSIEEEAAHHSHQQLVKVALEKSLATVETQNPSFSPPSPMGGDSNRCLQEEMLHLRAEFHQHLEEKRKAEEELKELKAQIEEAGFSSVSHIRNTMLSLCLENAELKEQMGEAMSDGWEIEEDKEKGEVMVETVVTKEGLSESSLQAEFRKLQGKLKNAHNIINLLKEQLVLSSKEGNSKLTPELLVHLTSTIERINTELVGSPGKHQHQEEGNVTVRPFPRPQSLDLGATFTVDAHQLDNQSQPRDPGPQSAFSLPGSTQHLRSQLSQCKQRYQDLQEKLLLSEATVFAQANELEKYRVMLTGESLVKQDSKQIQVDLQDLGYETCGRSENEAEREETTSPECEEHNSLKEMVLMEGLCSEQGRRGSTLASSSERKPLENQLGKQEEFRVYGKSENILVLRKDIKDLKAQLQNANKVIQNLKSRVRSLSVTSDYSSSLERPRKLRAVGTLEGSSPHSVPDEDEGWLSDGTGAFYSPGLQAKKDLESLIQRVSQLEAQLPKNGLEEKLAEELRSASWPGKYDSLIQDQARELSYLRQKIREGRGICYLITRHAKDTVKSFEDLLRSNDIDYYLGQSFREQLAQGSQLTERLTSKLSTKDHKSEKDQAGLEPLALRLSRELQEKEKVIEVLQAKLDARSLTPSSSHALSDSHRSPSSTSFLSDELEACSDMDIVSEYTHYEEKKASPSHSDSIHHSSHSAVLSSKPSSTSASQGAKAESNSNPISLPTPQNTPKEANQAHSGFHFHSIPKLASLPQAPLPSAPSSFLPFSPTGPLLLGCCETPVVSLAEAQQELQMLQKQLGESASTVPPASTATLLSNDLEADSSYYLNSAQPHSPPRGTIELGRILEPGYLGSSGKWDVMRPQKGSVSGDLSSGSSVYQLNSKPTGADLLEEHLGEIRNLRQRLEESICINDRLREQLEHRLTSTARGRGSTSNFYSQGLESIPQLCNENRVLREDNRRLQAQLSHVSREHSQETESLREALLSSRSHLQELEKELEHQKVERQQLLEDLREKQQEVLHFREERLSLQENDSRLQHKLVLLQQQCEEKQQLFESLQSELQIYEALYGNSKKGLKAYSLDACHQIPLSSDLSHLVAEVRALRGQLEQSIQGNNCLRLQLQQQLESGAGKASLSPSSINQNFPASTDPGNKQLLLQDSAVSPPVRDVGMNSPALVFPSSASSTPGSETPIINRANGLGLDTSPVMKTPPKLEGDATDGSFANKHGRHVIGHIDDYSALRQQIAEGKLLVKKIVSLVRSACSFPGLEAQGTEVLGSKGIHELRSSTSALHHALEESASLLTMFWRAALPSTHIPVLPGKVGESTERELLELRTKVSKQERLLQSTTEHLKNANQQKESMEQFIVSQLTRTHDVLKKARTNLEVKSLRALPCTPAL
Sequence of UniProt Q8WUM4 (Q8WUM4 whole entry, looked up): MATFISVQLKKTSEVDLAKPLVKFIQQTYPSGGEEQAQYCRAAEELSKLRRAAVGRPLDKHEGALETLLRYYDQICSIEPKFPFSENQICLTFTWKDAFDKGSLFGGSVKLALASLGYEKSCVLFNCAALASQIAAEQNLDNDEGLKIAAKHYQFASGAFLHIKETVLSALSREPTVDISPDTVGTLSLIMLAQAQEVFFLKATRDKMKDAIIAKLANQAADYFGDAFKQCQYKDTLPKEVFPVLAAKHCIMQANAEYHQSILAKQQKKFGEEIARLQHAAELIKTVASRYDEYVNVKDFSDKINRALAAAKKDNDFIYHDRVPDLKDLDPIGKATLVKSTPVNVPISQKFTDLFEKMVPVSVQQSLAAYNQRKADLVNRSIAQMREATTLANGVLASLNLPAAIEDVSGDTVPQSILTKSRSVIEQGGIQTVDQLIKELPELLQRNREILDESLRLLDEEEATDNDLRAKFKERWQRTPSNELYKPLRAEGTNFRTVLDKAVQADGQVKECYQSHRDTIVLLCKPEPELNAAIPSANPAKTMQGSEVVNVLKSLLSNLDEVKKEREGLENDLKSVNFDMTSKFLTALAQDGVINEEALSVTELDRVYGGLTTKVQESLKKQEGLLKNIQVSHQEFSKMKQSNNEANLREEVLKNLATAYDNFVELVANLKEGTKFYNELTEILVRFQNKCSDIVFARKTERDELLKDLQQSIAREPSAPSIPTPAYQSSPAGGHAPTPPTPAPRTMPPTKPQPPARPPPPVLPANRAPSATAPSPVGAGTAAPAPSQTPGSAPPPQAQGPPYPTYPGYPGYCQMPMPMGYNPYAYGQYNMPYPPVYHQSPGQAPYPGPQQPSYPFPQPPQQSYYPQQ
Sequence of UniProt Q04759 (Q04759 whole entry, looked up): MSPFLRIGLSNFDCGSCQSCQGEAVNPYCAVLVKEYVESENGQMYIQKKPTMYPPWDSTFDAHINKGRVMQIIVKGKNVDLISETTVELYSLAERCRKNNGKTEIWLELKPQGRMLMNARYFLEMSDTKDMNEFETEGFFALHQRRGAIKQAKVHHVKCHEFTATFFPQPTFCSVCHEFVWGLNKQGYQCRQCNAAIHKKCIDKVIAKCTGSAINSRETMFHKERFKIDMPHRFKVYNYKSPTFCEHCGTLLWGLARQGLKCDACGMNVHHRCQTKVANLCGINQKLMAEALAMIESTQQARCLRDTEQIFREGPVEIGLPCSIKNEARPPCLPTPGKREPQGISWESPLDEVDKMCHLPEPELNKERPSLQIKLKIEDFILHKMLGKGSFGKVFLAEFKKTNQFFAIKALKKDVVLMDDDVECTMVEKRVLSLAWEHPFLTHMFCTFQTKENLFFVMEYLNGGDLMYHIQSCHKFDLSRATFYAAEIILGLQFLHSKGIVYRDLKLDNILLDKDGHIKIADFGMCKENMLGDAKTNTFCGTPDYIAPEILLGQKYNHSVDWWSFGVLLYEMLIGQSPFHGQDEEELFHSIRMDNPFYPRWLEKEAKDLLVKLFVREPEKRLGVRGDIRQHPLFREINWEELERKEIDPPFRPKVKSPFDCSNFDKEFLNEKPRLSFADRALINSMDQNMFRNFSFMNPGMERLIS
Sequence of UniProt Q15054 (Q15054 whole entry, looked up): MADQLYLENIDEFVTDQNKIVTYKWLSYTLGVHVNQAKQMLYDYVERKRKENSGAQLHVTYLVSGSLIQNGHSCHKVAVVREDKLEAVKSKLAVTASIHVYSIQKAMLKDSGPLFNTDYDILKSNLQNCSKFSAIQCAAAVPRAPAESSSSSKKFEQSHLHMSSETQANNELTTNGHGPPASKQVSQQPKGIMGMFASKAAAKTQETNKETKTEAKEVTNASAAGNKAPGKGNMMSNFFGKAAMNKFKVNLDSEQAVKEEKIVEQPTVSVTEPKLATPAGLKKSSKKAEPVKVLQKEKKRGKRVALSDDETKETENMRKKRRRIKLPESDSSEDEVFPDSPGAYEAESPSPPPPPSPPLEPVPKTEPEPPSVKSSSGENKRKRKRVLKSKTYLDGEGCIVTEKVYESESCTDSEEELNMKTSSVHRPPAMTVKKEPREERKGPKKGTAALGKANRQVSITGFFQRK
Sequence of UniProt Q9UKL6 (Q9UKL6 whole entry, looked up): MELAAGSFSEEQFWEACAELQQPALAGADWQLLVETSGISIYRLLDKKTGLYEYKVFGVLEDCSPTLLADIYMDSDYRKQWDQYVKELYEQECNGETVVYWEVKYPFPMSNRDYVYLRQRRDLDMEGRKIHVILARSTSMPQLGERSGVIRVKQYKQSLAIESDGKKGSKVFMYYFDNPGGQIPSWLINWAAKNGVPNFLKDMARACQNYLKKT

In order of falling log2 fold change:
1. POLD3 (UniProt Q15054)  0.177
2. PCTP (UniProt Q9UKL6)  0.094
3. PDCD6IP (UniProt Q8WUM4)  0.078
4. PRIM2 (UniProt P49643)  0.078
5. PPT2 isoform 3 (UniProt Q9UMR5)  0.074
6. PBK (UniProt Q96KB5)  0.048
7. PCGF2 (UniProt P35227)  0.041
8. POLR2B (UniProt P30876)  0.041
9. PIGT (UniProt Q969N2)  0.033
10. PELO (UniProt Q9BRX2)  0.026
11. PRKCQ (UniProt Q04759)  0.021
12. PSMD2 (UniProt Q13200)  0.017
13. PTPN23 (UniProt Q9H3S7)  0.014
14. PSMC3 (UniProt P17980)  0.002
15. PLA2G15 (UniProt Q8NCC3)  0
16. PELP1 (UniProt Q8IZL8)  -0.006
17. PDE4DIP isoform 4 (UniProt Q5VU43)  -0.007
18. POTEI (UniProt P0CG38)  -0.009
19. PPP6R1 (UniProt Q9UPN7)  -0.013
20. PTMA (UniProt P06454)  -0.041
21. PRPF38B (UniProt Q5VTL8)  -0.051
22. PIP4P2 (UniProt Q8N4L2)  -0.057
23. PLIN2 (UniProt Q99541)  -0.103
